Screening results deposited in PubChem BioAssay by National Center for Advancing Translational Sciences (NCATS).
The full list was thinned out, with hits kept by preference.
Pf Dd2 inh: inhibitors of Plasmodium falciparum Dd2 growth; P. falciparum Dd2 growth, SYBR Green, 72 h; 4.3% of 120,000 active; Potency, µM (titrated, usually from 28.9 µM), usual class: inhibitors; active = well fitted inhibition curve with a large enough effect; note: nearly all actives have a fitted effect of over 65% in size
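Readout: SYBR Green fluorescence, 485 nm excitation, 535 nm emission, after ~16 h lysis at 37C. Before that, Dd2-infected red cells (2.5% hematocrit) grew 72 h with compound, 29 uM top final concentration.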
Hits are given with their value; - = inactive; [ ] = remark or other dose.

SMILES | Pf Dd2 inh
CCN(CC)c1ccc(C(=O)N2CCC(c3ccncc3)CC2)cc1 | -[5.79 µM]
O=C(c1cc(-c2ccccc2F)n[nH]1)N1CCC2(CCCN(Cc3ccccc3F)C2)C1 (stereo not drawn) | 8.9µM
Cc1ccc(CNC[C@H]2O[C@H](Cc3cc(-c4ccc(F)cc4)on3)CC[C@@H]2O)cc1 | -
CCc1cccc(-n2c(=O)c3cccnc3n2CC(=O)NCc2ccccc2Cl)c1 | 2.2µM
COc1ccc(NC(=O)Cn2c(=O)n(-c3ccccc3)c(=O)c3c2cc(C)n3C)c(OC)c1 | -
O=C(c1ccsc1)N1[C@H]2CC[C@@H]1c1cnc(-c3ccc(F)cc3)nc1C2 | -
CCOc1ccc(C2Cn3nnc(-c4nc(-c5ccc(F)cc5)no4)c3CO2)cc1 (stereo not drawn) | -
C#CCN(C)Cc1nc(C2(O)CCN(C(=O)NCCC)CC2)cs1 | -
CN1CCN(c2ncnc3sc4c(c23)CCN(Cc2ccco2)C4)CC1 | 11µM
O[C@@H]1CCN(Cc2nc(C3(O)CCNCC3)cs2)C1 | -
CN(CCCNC(=O)c1cc2c(=O)n(C)c3ccccc3c2s1)Cc1ccccc1 | 10µM
O=C(NCC1CC1)c1nc2c(o1)CCN(Cc1ccc3c(c1)CCO3)CC2 | -
COC1C(=O)N(C2CCN(C(=O)NCc3ccccc3)CC2)C12CCOCC2 (stereo not drawn) | -
Cc1cc(C)cc(Nc2cc(-c3ccccc3)nc(C)n2)c1 | 11.2µM
COCCN1C(=O)c2ccccc2C(C(=O)Nc2ccc(NC(C)=O)cc2)C12CCCCC2 (stereo not drawn) | -
COc1ccc(CCC(=O)NCc2ccc3c(c2)CCN3C(=O)c2ccc(C)cc2)cc1 | -
Cc1ccc(C2Cn3nnc(-c4noc(-c5ccc(F)cc5)n4)c3CO2)cc1 (stereo not drawn) | -
CCC(=O)N1Cc2ccccc2CC2(CCCCN2Cc2ccccn2)C1 (stereo not drawn) | -
O=S(=O)(c1cccc(Cl)c1)c1nnn2c1nc(NCc1ccc3c(c1)OCO3)c1sccc12 | -
Cc1cccc(-c2noc([C@@H]3Cc4nc[nH]c4CN3C(=O)CC(C)(C)CC(=O)O)n2)c1 | -
COc1cccc(C2c3c(oc4ccc(C)cc4c3=O)C(=O)N2CCCN2CCOCC2)c1OC (stereo not drawn) | -
COc1cccc(-c2ccc(NC(=O)C3CCCN3Cc3cnn(C)c3)cc2)c1 (stereo not drawn) | -
O=C1CC(c2ccccc2)N(C(=O)CNS(=O)(=O)c2ccc3c(c2)CCC3)CCCCCCN1 (stereo not drawn) | 11µM
CCc1nc([C@H]2CN(C)C[C@@H]2C(=O)NCC23CCCN2CCC3)c(C)[nH]1 | -
O=C(O)c1ccc(CN2CC[C@@H](c3ccc4c(c3)OCO4)[C@H](O)C2)cc1 | -
SMILES | Pf Dd2 inh
CC(=O)N(C1CC1)C1CCOC2(CCN(C(=O)NCc3ccc(C)cc3)CC2)C1 (stereo not drawn) | -
CCc1cccc(-n2c(=O)c3cccnc3n2CC(=O)Nc2ccccc2C(=O)OC)c1 | -[5.79 µM]
CN(Cc1cnccn1)C(=O)CC(c1ccccc1)c1ccccc1Cl (stereo not drawn) | -
CCCS(=O)(=O)c1ncc(Cl)c(C(=O)N(Cc2ccccc2)Cc2ccco2)n1 | -
COc1ccc(CN2CCOC[C@H](Oc3ccc(C(F)(F)F)cn3)C2)cc1 | -
COC(=O)[C@@H]1Cc2c([nH]c3ccccc23)[C@@H]2C[C@@H](NCCNC(C)=O)C[C@@H](c3cccc(Cl)c3)N12 | 11µM
COCCOC1CN(C2CCN(C(=O)c3ccc(OC)c(F)c3)CC2)C12CCCCC2 (stereo not drawn) | -
COCCn1c(C)cnc1CCNC(=O)c1ccnn1C | -
COc1ccc(-c2nnc(C[C@@H]3C[C@@H](C(C)C)[C@H](CN4CCN(CCO)CC4)C=C3C)o2)cc1 | -
CCC(=O)N1CCC(Oc2ncccc2C(=O)N2CCOCC2)C1 (stereo not drawn) | -
CCCn1cnc2c1CN(C(=O)c1ccc(F)cc1)[C@H](C(=O)OC)C2 | -
O=C(NCc1ccc(F)cc1)c1cc(C2CC2)nc2onc(C3CCNCC3)c12 | 10µM
Cc1ccc(-c2nnc(Nc3cccc(O)c3)c3ccccc23)cc1S(=O)(=O)N1CCOCC1 | -
COc1ccc(-c2c(C)c3ccc(O)c(CN4CCCCC4C)c3oc2=O)cc1OC (stereo not drawn) | 11.2µM
COC(=O)c1c(NC(=O)c2ccc(S(=O)(=O)N3CCCC(C)C3)cc2)sc2c1CCN(C(C)C)C2 (stereo not drawn) | 8.9µM
CC[C@H]1CN(C(=O)C(C)(C)C)CC[C@H]1CC(=O)NCc1cccnc1 | -
CCNC(=O)N1CCCCCNC(=O)CC1c1ccccc1 (stereo not drawn) | -
Cc1ccc(-n2cc(CN3CCCCC3C(N)=O)c(-c3cccc(C)c3)n2)cc1 (stereo not drawn) | 11µM
OCC1(CN2CCCC2)CCN(C/C=C/c2ccccc2)CC1 | 7.1µM
Cc1ncc(CO)c2c1Oc1nc(-c3ccccc3F)nc(SCC(=O)N3CCCCC3)c1C2 | -
CC(C)C(=O)N1CC(Oc2ccccc2-c2nc(C3CC3)no2)C1 | -
COc1cc(C(=O)NCC(c2cccnc2)N2CCc3ccccc3C2)cc(OC)c1OC (stereo not drawn) | -
CCOc1ccc(-n2nc3ccc(NC(=O)c4ccc(C)cc4C)cc3n2)cc1 | -
O=C1c2c(-c3nc(-c4ccsc4)no3)nnn2CCN1Cc1cccc(Cl)c1 | -
COc1cccc(CNC(=O)C2CCN(c3cn[nH]c(=O)c3)C2)c1 (stereo not drawn) | -
SMILES | Pf Dd2 inh
COCCN1CCC(CN(C)C2CCNCC2)C1 (stereo not drawn) | -
O=C(O)C1Cn2cccc2C(=O)N1Cc1cccnc1 (stereo not drawn) | -
CC(NC(=O)c1cc2c(s1)CCN(C(=O)c1ccccc1)C2)c1ccc(F)cc1 (stereo not drawn) | -
COc1cccc(C(=O)NC2CCN(c3cc(C(F)(F)F)nc(C)n3)CC2)c1 | -
O=C(c1cccc(F)c1)N1CCOC[C@H](Oc2ccccc2)C1 | -
Cc1ccc(CSC2=Nc3ccccc3C3=NC(CCC(=O)NCc4cccs4)C(=O)N23)cc1 (stereo not drawn) | -
CCOC(=O)c1c(NC(=O)c2ccc(C)cc2)sc2c1CCCCC2 | -
COc1ccccc1CCC(=O)N1CC[C@@H]2CN(S(C)(=O)=O)[C@@H]2C1 | -
Cc1nnc(CN(C)c2ccc(-c3nc(-c4cccc(Cl)c4)no3)cn2)o1 | -
CCOc1ccc(CNC(=O)C2CCN(Cc3cc4ccccc4n3Cc3ccccc3C)CC2)cc1 | -
O=C(Cc1c[nH]c2ccccc12)N1CCCN(c2cc(-c3ccc(Cl)cc3)[nH]n2)CC1 | -
CCc1ccccc1Nc1sc(C(=O)c2cccc(OC)c2)c(N)c1S(=O)(=O)c1ccccc1 | 11µM
COCCN1Cc2ccc(NCc3ccccc3)nc2C(C)(C(=O)Nc2ccn(C)n2)C1 (stereo not drawn) | -
O=C(NC1CCCN(c2cc(N3CCCC3)ncn2)C1)c1cccnc1 (stereo not drawn) | -[5.79 µM]
CCCCN(C)CCCNC(=O)C1CCN(S(=O)(=O)CC)CC1 | -
